Screening results (PubChem BioAssay)
Rows were chosen to be rich in hits. Some 2.7% of all compounds tested hit in one or more screens of this group.
MITF TRPM1 inh = reduces MITF-dependent TRPM1 promoter luciferase signal | SK-MEL-5 TRPM1 promoter luciferase, 24 h | inhibition, % at 12.5 µM | actives 0.83% (n = 330,000);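 active means mean inhibition across replicates of 60% or more, whatever share of single replicates reaches that level; inconclusive means some that reach 60%, reason not given; inactive means mean inhibition across replicates below 60%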
KKLEB tox = CF airway cell cytotoxicity counter-screen; actives 0.36% (n = 360,000); activity change (cytotoxicity), % at 5 µM; KKLEB CF airway cells viability, ATPlite luminescence, overnight; hits give low values; cells stimulated with P. aeruginosa culture filtrate;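 active means corrected activity change at or below -50% at 5 µM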
Peg3 prom inh = reduces Peg3 promoter-driven luciferase expression in HeLa; actives 1.7% (n = 360,000); HeLa PEG-Prom luciferase reporter, luminescence, overnight; inhibition, % at 20 µM;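 active means inhibition of at least 50% at 20 µM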
HIF-2a inh = HIF-2a inhibition; inhibition, % at 18.8 µM; actives 0.72% (n = 360,000); 786-0 RCC cells HIF-2a reporter, luciferase luminescence, overnight;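 active means inhibition of the luminescence signal of 40% or more relative to plate controls, in a single-dose primary screen at 18.75 µM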
CF NFkB block = blocks PAF-induced NF-kB reporter in cystic fibrosis cells. AID 588850. KKLEB NF-kB-GFP reporter, GFP fluorescence overnight. actives 0.86% (n = 360,000). inhibition, % at 5 µM;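 active means at least 50% inhibition at 5 µM, scaled per plate between neutral and stimulator controls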;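 further: PAF is a Pseudomonas aeruginosa culture filtrate used as stimulus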
Shn3 3UTR inh = Schnurri-3 reporter inhibition in Clone20 osteoblasts | Clone20 osteoblast Shn3 3'UTR firefly luciferase, 24 h | inhibition, % at 12.5 µM | actives 0.52% (n = 360,000);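 active means mean inhibition of at least 75% with every replicate also reaching 75%; inconclusive means mean inhibition at least 75% but some replicate below; inactive means mean inhibition below 75%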
CF NFkB inh conf = CF NF-kB inhibition confirmation, single concentration. shares compounds with CF NFkB block. KKLEB CF airway cells, PAF-induced NF-kB-GFP fluorescence, overnight. inhibition, % at 5 µM. actives 64% (n = 1,300). AID 602472; in the data active means inhibition above about 40%;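 further: stimulus PAF is a Pseudomonas aeruginosa filtrate and not platelet activating factor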
Mdm2 MdmX conf = confirmation of inhibitors of human Mdm2/MdmX interaction, set 2; shares compounds with HIF-2a inh; SaOS-2 split-luciferase Mdm2/MdmX complementation, luminescence; inhibition, % at 8 µM; actives 99% (n = 740);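 active means mean inhibition of the luminescence signal across two replicates at or above 26 percent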
Target sequence (O15151 whole entry, looked up): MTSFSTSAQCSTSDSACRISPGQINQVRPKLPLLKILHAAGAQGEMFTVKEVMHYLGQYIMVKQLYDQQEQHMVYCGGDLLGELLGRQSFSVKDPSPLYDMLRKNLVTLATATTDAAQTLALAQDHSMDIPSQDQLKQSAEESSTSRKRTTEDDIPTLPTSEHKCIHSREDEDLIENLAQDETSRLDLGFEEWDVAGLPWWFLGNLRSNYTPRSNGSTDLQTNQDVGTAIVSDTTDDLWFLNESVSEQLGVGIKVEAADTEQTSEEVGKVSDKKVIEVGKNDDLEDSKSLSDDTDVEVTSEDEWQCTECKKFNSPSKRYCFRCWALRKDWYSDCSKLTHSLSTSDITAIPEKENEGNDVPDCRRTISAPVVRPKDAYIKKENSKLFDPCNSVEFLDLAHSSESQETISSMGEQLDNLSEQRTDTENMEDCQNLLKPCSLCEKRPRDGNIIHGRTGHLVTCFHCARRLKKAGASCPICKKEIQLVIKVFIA
Target sequence (Q00987 whole entry, looked up): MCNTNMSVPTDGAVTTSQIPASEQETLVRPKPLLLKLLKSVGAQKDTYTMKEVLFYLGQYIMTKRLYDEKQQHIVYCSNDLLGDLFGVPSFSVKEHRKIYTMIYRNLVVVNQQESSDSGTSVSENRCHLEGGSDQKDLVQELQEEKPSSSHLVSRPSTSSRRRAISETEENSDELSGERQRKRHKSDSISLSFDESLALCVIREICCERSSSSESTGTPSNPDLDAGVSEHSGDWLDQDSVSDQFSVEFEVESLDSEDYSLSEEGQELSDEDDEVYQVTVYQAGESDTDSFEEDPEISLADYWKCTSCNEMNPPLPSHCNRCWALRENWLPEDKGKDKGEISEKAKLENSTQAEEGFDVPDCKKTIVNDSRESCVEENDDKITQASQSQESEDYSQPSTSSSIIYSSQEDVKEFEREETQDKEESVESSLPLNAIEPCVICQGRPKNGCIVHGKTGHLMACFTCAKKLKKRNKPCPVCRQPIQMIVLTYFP
HIF-2a inh conf = confirmation of HIF-2a inhibitors; shares compounds with HIF-2a inh; 786-0 RCC cells, HIF-2a luciferase reporter luminescence, overnight; inhibition, % at 18.8 µM; actives 56% (n = 1,800);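 active means mean inhibition across four replicates of at least 40 percent at the single tested concentration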
HIF-1a cs = inhibits HIF-1a reporter, a counter-screen for HIF-2a inhibitors. shares compounds with HIF-2a inh. actives 72% (n = 1,800). MiaPaCa-2 HIF-1a luciferase reporter, desferoxamine, overnight. inhibition, % at 18.8 µM;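 active means mean inhibition of the reporter signal across four replicates at the single tested dose of 50% or more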
Hits are given with their value.

`COc1ccc2cc3c(N)nn(C(=O)c4ccc(Cl)c([N+](=O)[O-])c4)c3nc2c1` gave MITF TRPM1 inh inactive, KKLEB tox inactive, Peg3 prom inh inactive, HIF-2a inh inactive, CF NFkB block 65, Shn3 3UTR inh inactive, CF NFkB inh conf inactive and Mdm2 MdmX conf 96.
For COc1ccc(-c2cc(C(F)(F)F)nc(S(C)(=O)=O)n2)cc1 the results were MITF TRPM1 inh 61, KKLEB tox inactive, Peg3 prom inh 100, HIF-2a inh 89, CF NFkB block 74, Shn3 3UTR inh 95, CF NFkB inh conf 58, Mdm2 MdmX conf 102, HIF-2a inh conf inactive and HIF-1a cs 103.
`CCN(CC)CCn1c(NS(=O)(=O)c2ccc(C)cc2)nc2ccccc21` gave KKLEB tox inactive, Peg3 prom inh inactive, HIF-2a inh inactive, CF NFkB block inactive and Shn3 3UTR inh inactive.
c1nc(NCc2ccc3c(c2)OCO3)c2cc(-c3ccoc3)ccc2n1 was read as MITF TRPM1 inh inactive, KKLEB tox inactive, Peg3 prom inh inactive, HIF-2a inh inactive, CF NFkB block 82, Shn3 3UTR inh inactive, CF NFkB inh conf 92 and Mdm2 MdmX conf 88.
CCc1ccc(OCC(=O)NC(NC(=S)Nc2ccccc2OC)C(Cl)(Cl)Cl)cc1 (centres undefined) was read as MITF TRPM1 inh inactive, KKLEB tox inactive, Peg3 prom inh inactive, HIF-2a inh 49.9, CF NFkB block inactive, Shn3 3UTR inh inactive, HIF-2a inh conf inactive and HIF-1a cs inactive.
For C=C(C(=O)c1ccccc1)C(NC(C)(C)C)c1ccccc1 (centres undefined) the results were MITF TRPM1 inh 99, KKLEB tox inactive, Peg3 prom inh 104, HIF-2a inh 85, CF NFkB block 50, Shn3 3UTR inh inactive, CF NFkB inh conf inactive, HIF-2a inh conf 98 and HIF-1a cs 105.
Screening COC(=O)c1ccc(NC(=O)c2nc(S(=O)(=O)Cc3cccc(C)c3)ncc2Cl)cc1 returned MITF TRPM1 inh 94, KKLEB tox -101, Peg3 prom inh 99, HIF-2a inh 92, CF NFkB block 85, Shn3 3UTR inh 95, Mdm2 MdmX conf 103, HIF-2a inh conf 75 and HIF-1a cs 94.
O=C(COC(=O)C1=NN(c2ccccc2)C(=O)CC1)Nc1ccc([N+](=O)[O-])cc1C(F)(F)F was read as MITF TRPM1 inh inactive, KKLEB tox inactive, Peg3 prom inh inactive, HIF-2a inh inactive, CF NFkB block inactive and Shn3 3UTR inh inactive.
For CC(=O)OC1CCC2(C)C(CCC3C4CC=C(C(C)=O)C4(C)OC(=O)CC32)C1 (centres undefined) the results were KKLEB tox inactive, Peg3 prom inh 111, HIF-2a inh 66, CF NFkB block 96, Shn3 3UTR inh inconclusive, CF NFkB inh conf 101, HIF-2a inh conf 62 and HIF-1a cs 105.
For N#Cc1c(N)n(C2CCCCC2)c2nc3ccccc3nc12 the results were MITF TRPM1 inh inactive, KKLEB tox inactive, Peg3 prom inh inactive, HIF-2a inh 41.7, CF NFkB block inactive, Shn3 3UTR inh inactive, HIF-2a inh conf inactive and HIF-1a cs 76.9.
`O=c1c2ccccc2nc2c3ccccc3cnn12` gave MITF TRPM1 inh inactive, KKLEB tox inactive, Peg3 prom inh inactive, HIF-2a inh inactive, CF NFkB block inactive and Shn3 3UTR inh inactive.
`O=[N+]([O-])c1cccc2cnccc12` gave MITF TRPM1 inh inactive, KKLEB tox inactive, Peg3 prom inh inactive, HIF-2a inh inactive, CF NFkB block inactive and Shn3 3UTR inh inactive.
For COc1ccc(-c2c(C)nn3c(NC4CCCC4)cc(C)nc23)cc1OC the results were MITF TRPM1 inh inactive, KKLEB tox inactive, Peg3 prom inh inactive, HIF-2a inh inactive, CF NFkB block inactive and Shn3 3UTR inh inactive.
`O=C(CCc1nc2ccccc2c(=O)[nH]1)Nc1cc(C(F)(F)F)ccc1N1CCCC1` gave MITF TRPM1 inh inactive, KKLEB tox inactive, Peg3 prom inh inactive, HIF-2a inh inactive, CF NFkB block inactive and Shn3 3UTR inh inactive.
CCOC(=O)[C@H]1[C@H]2COc3ccc(Br)cc3[C@H]2N2C(=O)CNC(=O)[C@@]12C was read as MITF TRPM1 inh inactive, KKLEB tox inactive, Peg3 prom inh inactive, HIF-2a inh inactive, CF NFkB block inactive and Shn3 3UTR inh inactive.
For Cc1ccc(/C=C2\C(=O)ON=C2c2ccccc2)o1 the results were MITF TRPM1 inh inactive, KKLEB tox inactive, Peg3 prom inh inactive, HIF-2a inh inactive, CF NFkB block inactive and Shn3 3UTR inh inactive.
Screening COc1ccccc1CC(=O)OC(C)C(=O)Nc1ccc(S(=O)(=O)N2CCCCC2)cc1 (centres undefined) returned MITF TRPM1 inh inactive, KKLEB tox inactive, Peg3 prom inh inactive, HIF-2a inh inactive, CF NFkB block inactive and Shn3 3UTR inh inactive.
`COc1cc2oc(=O)ccc2cc1[C@H](O)[C@@H](O)C(C)(C)O` gave MITF TRPM1 inh inactive, KKLEB tox inactive, Peg3 prom inh inactive, HIF-2a inh inactive, CF NFkB block inactive and Shn3 3UTR inh inactive.
`O=C(NCCCN1CCOCC1)/C(=C/c1ccc(-c2cccc([N+](=O)[O-])c2)o1)NC(=O)c1ccccc1` gave KKLEB tox inactive, Peg3 prom inh inactive, HIF-2a inh inactive, CF NFkB block inactive and Shn3 3UTR inh inactive.
`COc1ccc2cc(CCNC(=O)c3ccc4c(c3)OCO4)c(=O)[nH]c2c1` gave MITF TRPM1 inh inactive, KKLEB tox inactive, Peg3 prom inh inactive, HIF-2a inh 38.2, CF NFkB block inactive, Shn3 3UTR inh inactive, HIF-2a inh conf inactive and HIF-1a cs inactive.
For Cc1ccc(NC(=O)c2cc(-n3cnnc3)ccc2Cl)cc1 the results were MITF TRPM1 inh inactive, KKLEB tox inactive, Peg3 prom inh inactive, HIF-2a inh inactive, CF NFkB block inactive and Shn3 3UTR inh inactive.
